From PubChem BioAssay (NCI) come the findings set out here.

Molecules are shown by their SMILES. Compounds without any hit were thinned out: in the full panel of roughly 83,000, 20% have a hit.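 Cells were grown in 96-well plates and exposed to the test compound at a single concentration for 48 hours; results are reported as percent growth, with values below 10 considered active.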 Values without a mark were called inactive. The source made the active and inactive calls.

Holding throughout (experiment): NCI-60 one-dose screen, 48 h (100 = growth as untreated, 0 = no growth, -100 = all killed)
Settings in all cases: 10 µM unless noted

Experiment [1] concerns NCI-H23 lung.
Experiment [2] concerns NCI-H226 lung.
The test system of experiment [3] is NCI-H322M lung.
The test system of experiment [4] is HOP-62 NSCLC.
For experiment [5], the system named is NCI-H460 lung.
The test system of experiment [6] is HOP-92 NSCLC.
Experiment [7] concerns NCI-H522 lung.
Experiment [8] deals with 786-0 renal.
For experiment [9], the system named is COLO 205 colon.
Experiment [10] has as its system DU-145 prostate.
Experiment [11] relates to K-562 leukemia.
For experiment [12], the system named is MALME-3M melanoma.
The subject of experiment [13] is MDA-MB-231 breast.
In experiment [14] the test system is RXF 393 renal.
For experiment [15], the system named is SF-268 CNS.
Experiment [16] has as its system SF-295 CNS.
In experiment [17] the test system is SF-539 CNS.
In experiment [18] the test system is UACC-257 melanoma.
For experiment [19], the system named is M14 melanoma.
In experiment [20] the test system is A549/ATCC NSCLC.

With `O=[N+]([O-])c1cccc(-c2nnc3c(/C=C/c4ccc(F)cc4)nc4ccccc4n23)c1`, the growth in experiment [1] is 91.7%; in experiment [2], 98.6%; in [3] it was 101%; in experiment [4], 97.9%; in [5] it was 90.3%; in experiment [6], 80%. Moreover, the growth in [7] was 81%; in experiment [8], 93.5%; in experiment [9], 126%; in [10] it was 98.7%; in experiment [11], 87%; in [12], 95.7%. Besides, the growth in experiment [13] was 94.6%; in experiment [14], 77.2%; in experiment [15], 87.5%; in experiment [16], 80.8%; in [17], 66.9%; in experiment [18] it was 107%. Further, the growth in [19] was 108%.

In the case of `Cn1cc(-c2cc(N)n3nc(-c4c[nH]c5ccccc45)cc3n2)c2cc(Cl)ccc21`, the growth in [1] was -70.7% (active); in [2] it was 16.6%; in [3], -35.3% (active); in experiment [4], -73.7% (active); in experiment [5], -59.5% (active); in experiment [6] it was -68.5% (active). Besides, the growth in [20] is -37.8% (active); in experiment [8] it was -67.8% (active); in experiment [9], -90.8% (active); in [10] it was -62.6% (active); in experiment [11] it was 7.97% (active); in experiment [12] it was -78% (active). For the same compound, the growth in experiment [13] was -85.5% (active); in [14], -84.7% (active); in [15], -46.3% (active); in experiment [16] it was -88% (active); in [17], -92.2% (active); in experiment [18], -84.3% (active). Besides, the growth in [19] is -75.5% (active).

As to `CCCCN1C(=O)/C(=C\C(=O)c2cc3ccccc3oc2=O)c2ccccc21`, the growth in experiment [1] was 79%; in [2], 88.5%; in [3], 99.4%; in experiment [4] it was 92.3%; in experiment [5], 86.4%; in experiment [6] it was 63.7%. For the same compound, the growth in experiment [20] is 106%; in [8] it was 75%; in experiment [9], -20.5% (active); in experiment [10] it was 85.8%; in experiment [11] it was -36.9% (active); in experiment [12] it was 69%. For the same compound, the growth in experiment [13] is 48.2%; in experiment [14] it was 60.1%; in [15], 87.5%; in experiment [16], 101%; in experiment [17], 80.2%; in [18] it was 105%.

On to `CC(C)(C)OC(=O)N1CCC2(CC1)Oc1ccccc1[C@H]1CC(c3ccc(Br)cc3)=NN12`, for which the growth in [1] was 80.9%; in experiment [2], 79%; in experiment [3] it was 86.6%; in experiment [4] it was 77%; in [5], 66.6%; in experiment [6], 67.5%. Besides, the growth in experiment [20] was 67.4%; in [8], 76.8%; in experiment [9], 101%; in experiment [10] it was 93.1%; in experiment [11], 36.1%; in experiment [12] it was 90%. Also, the growth in experiment [13] was 63%; in [14], 86.2%; in experiment [15] it was 55.9%; in experiment [16] it was 52.5%; in experiment [17], 88.8%; in [18], 99.3%. For the same compound, in experiment [19], the growth was 87.3%.

For the compound `Oc1ccc(Cl)c(Nc2nc(SCCN3CCOCC3)nc3c2cnn3CC(Cl)c2ccc(Br)cc2)c1` (stereo unspecified), the growth was 31.8% in [1]; 38.5% in experiment [2]; 92.8% in experiment [3]; 32.7% in [4]; 10.1% in experiment [5]; -6.99% (active) in [6]. In addition, the growth in experiment [7] was 22.2%; in [8] it was 43.3%; in [9] it was 106%; in experiment [10] it was 35%; in [11] it was -22.9% (active); in experiment [12] it was 12.2%. Also, the growth in experiment [13] is -3.97% (active); in experiment [14], -14.2% (active); in [15], 40.8%; in experiment [16], 13%; in experiment [17], 29.2%; in experiment [18], 28.2%. In addition, the growth in [19] is 25%.

As for `N#CCc1nnc(NC(=O)c2ccc(-n3c(=O)[nH]c4ccccc4c3=O)cc2)s1`, the growth in experiment [1] is 93%; in experiment [2], 106%; in experiment [3], 101%; in experiment [4], 101%; in experiment [5], 100%; in [6], 98.1%. Besides, the growth is 89.3% in experiment [7]; 106% in [8]; 105% in [9]; 128% in [10]; 101% in experiment [11]; 95.3% in experiment [12]. In addition, the growth in experiment [13] is 95.5%; in experiment [14] it was 112%; in experiment [15], 115%; in [16], 93.6%; in experiment [17], 97.9%; in experiment [18] it was 104%. In addition, the growth in experiment [19] was 108%.

Consider `O=C(N/N=C/c1ccoc1)c1[nH]c2ccc(Br)cc2c1-c1ccccc1`, for which the growth in [1] is -96.6% (active); in experiment [2], -66.2% (active); in experiment [3] it was -86.4% (active); in experiment [4], -70.6% (active); in [5] it was -83.2% (active); in [6], -62.4% (active). For the same compound, the growth was -82.2% (active) in [7]; -76.5% (active) in experiment [8]; -68.9% (active) in experiment [9]; -48.3% (active) in experiment [10]; 3.56% (active) in experiment [11]; -84.7% (active) in experiment [12]. In addition, the growth is -85.6% (active) in [13]; -86.3% (active) in experiment [14]; -56.8% (active) in [15]; -97.9% (active) in experiment [16]; -97.6% (active) in experiment [17]; -78.1% (active) in experiment [18]. The growth in [19] is -84.6% (active).

Consider `CCCCCCCCCCCCCCCCCC(=O)Nc1ccc(OC)cc1`, for which the growth in experiment [1] was 105%; in experiment [2], 103%; in experiment [3], 102%; in [4], 101%; in experiment [5], 109%; in [6] it was 102%. The growth in experiment [20] was 104%; in [8] it was 102%; in experiment [9], 120%; in [10], 112%; in [11], 92%; in [12] it was 97.7%. The growth was 99.9% in experiment [13]; 115% in experiment [14]; 108% in experiment [15]; 106% in [16]; 97.3% in [17]; 102% in experiment [18]. Also, the growth in experiment [19] is 105%.
